# This is a sample that favours compounds with a hit; in the whole collection about 1.4% have one here.
# RecA splice inh: inhibitors of M. tuberculosis RecA intein splicing; cell-free RecA intein splicing, fluorescence; inhibition, % (concentration not given with the values); hit rate 0.75% among 290,000; in the data active = inhibition above about 30%
# Target sequence (P9WHJ3 whole entry, looked up, canonical isoform): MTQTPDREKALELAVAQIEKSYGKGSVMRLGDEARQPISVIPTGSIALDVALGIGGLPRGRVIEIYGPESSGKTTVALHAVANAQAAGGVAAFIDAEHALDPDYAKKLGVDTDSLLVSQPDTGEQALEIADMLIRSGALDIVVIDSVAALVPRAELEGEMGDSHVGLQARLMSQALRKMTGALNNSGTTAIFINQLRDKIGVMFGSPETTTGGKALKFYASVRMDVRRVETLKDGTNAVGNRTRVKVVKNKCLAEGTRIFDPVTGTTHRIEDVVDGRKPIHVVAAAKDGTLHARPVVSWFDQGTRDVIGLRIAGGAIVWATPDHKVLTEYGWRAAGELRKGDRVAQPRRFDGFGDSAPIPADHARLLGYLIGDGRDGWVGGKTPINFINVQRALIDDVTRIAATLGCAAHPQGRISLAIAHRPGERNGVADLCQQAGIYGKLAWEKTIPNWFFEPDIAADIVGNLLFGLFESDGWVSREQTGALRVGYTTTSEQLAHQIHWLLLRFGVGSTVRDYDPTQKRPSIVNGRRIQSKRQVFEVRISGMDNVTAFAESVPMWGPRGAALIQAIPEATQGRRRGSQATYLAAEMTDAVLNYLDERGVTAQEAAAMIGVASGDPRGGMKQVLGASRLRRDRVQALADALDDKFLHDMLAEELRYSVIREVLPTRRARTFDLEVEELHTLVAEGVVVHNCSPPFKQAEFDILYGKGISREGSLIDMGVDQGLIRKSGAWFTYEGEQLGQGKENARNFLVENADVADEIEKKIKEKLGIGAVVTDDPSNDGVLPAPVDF
# PrPC surface inh: reduces human prion protein on the cell surface; P04156; cell surface PrPC, TR-FRET read-out; inhibition, % at 13.8 µM; hit rate 0.43% among 370,000; AID 720596; in the data active = inhibition above about 24%
# Mtb hypoxia rep: inhibitors of hypoxia-regulated fluorescent reporter in Mycobacterium tuberculosis | M. tuberculosis hypoxia-regulated fluorescent reporter, fluorescence | fluorescence inhibition, % (concentration not given with the values) | hit rate 0.1% among 300,000 | AID 1159583; in the data active = fluorescence inhibition mostly above about 23%, no sharp cut-off; inactive = mostly below about 17%
# BJeLR lethal: BJeLR cell viability loss; BJeLR (HRASV12) viability, CellTiter-Glo ATP luminescence, 48 h; inhibition, % (concentration not given with the values); hit rate 0.17% among 300,000; AID 1554; in the data active = inhibition above about 50%
# PrP UTR inh: inhibition of PrP 5' UTR reporter expression. inhibition, % (test concentration not listed). cell-based PrP 5' UTR mRNA reporter, plate reader. AID 488862. hit rate 0.35% among 340,000; in the data active = inhibition above about 52%
# SARS 3CLpro inh: SARS-CoV 3CLpro protease inhibition. P0C6X7. recombinant SARS-CoV 3CLpro, quenched FRET peptide cleavage. inhibition, % at 6 µM. hit rate 0.14% among 290,000; in the data active = inhibition above about 12%
# PrPC confirm: confirmation of inhibitors of cell surface human prion protein | shares compounds with PrPC surface inh | cell surface PrPC level, TR-FRET | inhibition, % at 13.8 µM | hit rate 65% among 1,500; in the data active = inhibition above about 25%
# LD9 tox: kills or reduces viability of LD9 cells in PrPc counter-screen | hit rate 29% among 1,500 | LD9 cells cytotoxicity, luminescence viability | inhibition, % at 13.8 µM | shares compounds with PrPC surface inh; in the data active = inhibition above about 9.5%
# Hits are given with their value; - = inactive; . = no result given.
SMILES,RecA splice inh,PrPC surface inh,Mtb hypoxia rep,BJeLR lethal,PrP UTR inh,SARS 3CLpro inh,PrPC confirm,LD9 tox
Cc1ccsc1C=NNc1ccc(C(=O)O)cc1,.,.,-,.,.,.,.,.
Cc1ccc(S(=O)(=O)NN=Cc2ccccc2O)cc1,.,.,-,.,.,.,.,.
CC(C)(Oc1ccc(Cl)cc1)C(=O)NN=Cc1cn[nH]c1-c1ccccc1,.,.,-,.,.,.,.,.
CC(=O)Nc1ccc(OC(=O)c2cccs2)cc1,-,-,-,-,-,-,.,.
CCOc1ccc(C(=O)NCc2ccccn2)cc1,-,.,-,-,-,-,.,.
CCOC(=O)C1C2COc3cc(OC)ccc3C2N2C(=O)N(c3cccc(C)c3)C(=O)[C@]12C (stereo not given in full),.,.,-,.,.,.,.,.
CN1C2CCC1/C(=C\c1ccc(F)cc1)C(=O)/C2=C/c1ccc(F)cc1,-,-,-,-,-,-,.,.
CC(C)Nc1ncnc2ccc(Br)cc12,-,25,-,-,-,-,34,-
CC1(C)NC(=O)N(CC(O)COc2ccc(-c3ccc(C#N)cc3)cc2)C1=O (stereo not given),-,30.1,-,-,-,-,-,-
Cc1ccc(Sc2c(O)c3ccccc3n(C)c2=O)cc1,-,45,-,-,-,-,59,-
CC(=CCC1=C(C)C(=O)c2ccccc2C1=O)CCCC(C)CCCC(C)CCCC(C)C (stereo not given),.,.,-,.,.,.,.,.
Cc1c(CC(=O)O)c(=O)oc2c(C)c3occ(-c4ccccc4)c3cc12,-,28,-,-,-,-,-,-
N#CC(=Cc1cn(CC(=O)O)c2ccccc12)C(=O)NCc1ccccc1,.,.,-,.,.,.,.,.
COc1ccc(NC(=O)CCSc2ccc3ccccc3n2)cc1,-,56,-,-,-,-,75,-
O=C(COc1cccc2cccnc12)Nc1cccc(S(=O)(=O)N2CCCC2)c1,.,31,-,.,-,.,-,-
COC(=O)C1=C(c2cc3ccccc3s2)CC2CCC1N2C(=O)NCC1CC1 (stereo not given),.,.,-,.,.,.,.,.
NC(N)=N/N=C/c1cn(-c2ccccc2)nc1-c1cccs1,.,27,.,-,-,-,-,60
O=C(O)CCC(=O)NNC(=O)COc1ccc2ccccc2c1Br,-,45.9,-,-,-,-,85.2,-
COc1ccc(S(=O)(=O)Nc2cccc3c2OC(CN(C)S(=O)(=O)c2cn(C)cn2)C(C)CN(C(C)CO)C3=O)cc1 (stereo not given),.,.,-,.,.,.,.,.
NC(=O)C(Cc1cc2ccccc2s1)NC(=O)C1CC2(CC(c3cccc(NC(=O)C4CCC(=O)N4)c3)=NO2)CN1C(=O)C=Cc1c(F)cccc1Cl (stereo not given),.,.,-,.,.,.,.,.
O=C(Cc1ccccc1)NCC(=O)NN=Cc1cccnc1,.,.,-,.,.,.,.,.
CCCCCCSc1ccc(-c2nc3ccc(C)cn3c2NCCCC)cc1OC,.,-,.,.,.,.,.,.
Cc1cc(C)c(S(=O)(=O)NCc2ccncc2)c(C)c1,-,40,-,-,-,-,35,-
O=C1CCCC(c2ccccc2)N1 (stereo not given),-,-,-,-,-,-,.,.
CCN(CC)S(=O)(=O)c1ccc(N2CCOCC2)c(NS(=O)(=O)c2cc(C(C)(C)C)ccc2C)c1,-,25.4,-,-,-,-,-,-
SMILES,RecA splice inh,PrPC surface inh,Mtb hypoxia rep,BJeLR lethal,PrP UTR inh,SARS 3CLpro inh,PrPC confirm,LD9 tox
CCCCCCCCCCCCCCCC[n+]1cccc2ccccc21,.,40,-,.,-,-,51,55
CCOC(=O)C1C2COc3ccc(Br)cc3C2N2C(=O)N(c3ccc(F)cc3)C(=O)[C@@]12C (stereo not given in full),.,.,-,.,.,.,.,.
Cc1sc2ncnc(SCC(=O)Nc3cccc(S(N)(=O)=O)c3)c2c1C,.,27.8,-,.,-,.,44.4,-
O=c1[nH]c2cc([N+](=O)[O-])ccc2c2ccccc12,.,-,.,.,-,.,.,.
NNC(=O)C(=O)Nc1ccc(O)cc1,-,31.0,-,-,-,-,-,-
CN(C)CCCN(CCCNC(=O)C=NO)Cc1ccccc1,.,.,-,.,.,.,.,.
COc1cc(NC(=O)c2cccc3c(-c4cccnc4)coc23)cc(OC)c1OC,.,30,.,.,.,.,25,43
COc1cnc(-c2ccccn2)nc1N(C)c1ccccc1,-,34.0,.,-,-,-,26.7,23.4
COc1ccc(NC(=O)N(C)CC2Oc3ccc(NC(=O)c4ccncc4)cc3C(=O)N(C(C)CO)CC2C)cc1 (stereo not given),.,.,-,.,.,.,.,.
Cc1ccc(S(=O)(=O)N=CN(C)C)cc1,.,.,-,.,.,.,.,.
COc1ccc(NC(=S)NC(NC(=O)c2cccc(Cl)c2)C(Cl)(Cl)Cl)c([N+](=O)[O-])c1 (stereo not given),-,-,-,-,-,-,.,.
COc1ccccc1CNc1nc(Nc2cccc(-c3cnco3)c2)c2sccc2n1,.,25,.,.,.,.,33,35
COC(=O)[C@]1(CC(C)C)NC(c2ccc(-c3ccc(C(C)=O)cc3)cc2)C2C(=O)N(C)C(=O)C21 (stereo not given in full),.,.,-,.,.,.,.,.
COc1ccccc1Oc1ccc2c(c1)C(=O)N(CC1CCCO1)C2=O (stereo not given),.,47.0,-,-,-,-,-,-
Fc1ccccc1COc1ccc(Br)cc1CNCc1cccnc1,-,-,-,-,-,-,.,.
CCCCC(=O)N(C)c1c(CC)nc2c(OCCC3CCCCC3)cccn12,.,-,.,.,.,.,.,.
CCCCCCCCC[n+]1cccc2c3ccccc3ccc21,-,.,-,-,-,-,.,.
O=C(COc1ccc2ccccc2c1Br)Nc1cccnc1,-,47.5,-,-,-,-,68.1,-
O=C(NC1CCCC1)C(c1ccncc1)N(Cc1ccccc1)C(=O)c1ccc(-c2ccccc2)[nH]1 (stereo not given),-,26,-,-,-,-,-,-
Cc1c(C(=O)N2CC3(CC(c4cccc(NC(=O)CC(c5ccccc5)c5ccccc5)c4)=NO3)CC2C(N)=O)cc([N+](=O)[O-])cc1[N+](=O)[O-] (stereo not given),.,.,-,.,.,.,.,.
O=C(Cc1ccccc1)OCn1nnc2ccccc2c1=O,-,37,-,-,-,-,-,-
CC1OC(CC(=O)O)CC2=C1C(=O)c1c(O)cccc1C2=O (stereo not given),.,71,.,.,-,.,86,98
NC(CCc1ccccc1)c1csc(NC(=O)Nc2ccccc2Oc2ccccc2)n1 (stereo not given),.,50,.,.,.,.,34,-
Cc1sc(-n2c(C)cc(C=Nn3cnnc3)c2C)c(C#N)c1C,.,.,-,.,.,.,.,.
